According to PubChem BioAssay (Tox21):
Inconclusive results are not listed. Activity calls are given as the source filed them. Unless noted, the call rests on the fitted dose curve; in most records, active means well fitted curve in the direction sought with a large enough effect in the repeat runs; inconclusive means weak or mixed curves; inactive means no such curve, though single readings can be large; an effect the other way counts as inactive or inconclusive.

Legend:
[1] = A CellTox Green Cytotoxicity Assay to monitor cytotoxicity in HepG2 cells - 16 hour (AID 1224876); further: nearly all actives have a fitted effect of over 45% in size
Method in brief: (§1)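 Measurements at 0, 8, 16, 24, 32 and 40 h of treatment captured CellTox Green fluorescence in HepG2 cells that had been co-plated with reagent and preincubated 5 h at 37 C/5% CO2.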

[2] = qHTS RealTime-Glo MT Cell Viability Assay in HepG2 cells - 32 hour (AID 1224877); further: nearly all actives have a fitted effect of over 55% in size
Method in brief: (§2)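 Luminescence read-out: viable HepG2 cells reduce a prosubstrate to a NanoLuc substrate, giving a signal proportional to live cell number. Reads taken at 0, 8, 16, 24, 32 and 40 h of compound exposure at 37 C.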

[3] = A CellTox Green Cytotoxicity Assay to monitor cytotoxicity in HepG2 cells - 24 hour (AID 1224878); further: nearly all actives have a fitted effect of over 45% in size
Method in brief: as §1

[4] = A CellTox Green Cytotoxicity Assay to monitor cytotoxicity in HepG2 cells - 40 hour (AID 1224879); further: nearly all actives have a fitted effect of over 40% in size
Method in brief: as §1

[5] = qHTS RealTime-Glo MT Cell Viability Assay in HEK293 cells - 0 hour (AID 1224880); further: top concentration of the series differs between compounds; nearly all actives have a fitted effect of over 45% in size
Method in brief: (§3)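 HEK293 + NanoLuc + prosubstrate, 600 cells/well; 5 h, 37 C/5% CO2; compound 23 nL in DMSO by pintool; 37 C; luminescence read at 0, 8, 16, 24, 32 and 40 h time points.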

[6] = A CellTox Green Cytotoxicity Assay to monitor cytotoxicity in HEK293 cells - 32 hour (AID 1224881); further: nearly all actives have a fitted effect of over 40% in size
Method in brief: (§4)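 Tox21 screen in HEK293: membrane-impermeant cyanine dye fluoresces on binding dead-cell DNA; compound pinned 5 h post-seeding, plates held at 37 C, signal read repeatedly through 40 h.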

[7] = A CellTox Green Cytotoxicity Assay to monitor cytotoxicity in HepG2 cells - 0 hour (AID 1224882); further: nearly all actives have a fitted effect of over 35% in size
Method in brief: as §1

[8] = A CellTox Green Cytotoxicity Assay to monitor cytotoxicity in HepG2 cells - 32 hour (AID 1224883); further: nearly all actives have a fitted effect of over 50% in size
Method in brief: as §1

[9] = A CellTox Green Cytotoxicity Assay to monitor cytotoxicity in HEK293 cells - 8 hour (AID 1224884); further: nearly all actives have a fitted effect of over 35% in size
Method in brief: as §4

[10] = qHTS RealTime-Glo MT Cell Viability Assay in HepG2 cells - 16 hour (AID 1224885); further: nearly all actives have a fitted effect of over 50% in size
Method in brief: as §2

[11] = qHTS RealTime-Glo MT Cell Viability Assay in HEK293 cells - 8 hour (AID 1224887); further: top concentration of the series differs between compounds; nearly all actives have a fitted effect of over 50% in size
Method in brief: as §3

[12] = qHTS RealTime-Glo MT Cell Viability Assay in HepG2 cells - 0 hour (AID 1224889); further: nearly all actives have a fitted effect of over 50% in size
Method in brief: as §2

[13] = A CellTox Green Cytotoxicity Assay to monitor cytotoxicity in HepG2 cells - 8 hour (AID 1224890); further: nearly all actives have a fitted effect of over 45% in size
Method in brief: as §1

[14] = qHTS assay to identify small molecule antagonists of the androgen receptor (AR) signaling pathway using the MDA cell line in the presence of 0.5 nM R1881 - cell viability counter screen (AID 1259242); further: nearly all actives have a fitted effect of over 45% in size
Method in brief: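 Concentration-response screen of compounds for toxicity in MDA-kb2 reporter cells: 16 hr at 37C with 0.5 nM R1881, endpoint live-cell protease fluorescence measured in the reporter wells.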

[15] = molecular target: Estrogen receptor (Homo sapiens) (UniProt P03372); assay: qHTS assay to identify small molecule antagonists of the estrogen receptor alpha (ER-alpha) signaling pathway using the BG1 cell line in the presence of 0.1 nM 17-beta-estradiol (AID 1259244); further: nearly all actives have a fitted effect of over 50% in size
Method in brief: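 Compounds were tested against 0.1 nM (final) 17beta-estradiol in VM7Luc4E2 cells, which express full-length ER-alpha and an ERE-luciferase reporter; luminescence was recorded following 22 h exposure.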

[16] = qHTS assay to identify small molecule phospholipidosis (PLD) inducers (AID 1259344; active means well fitted curve in the direction sought with a large enough effect; an effect the other way counts as inactive or inconclusive)
Method in brief: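 Phospholipid accumulation was scored by imaging: fixed, Hoechst-counterstained HepG2 cells stained with LipidTOX Red after 24 h compound exposure at 37 C. Read-outs were pit count and pit intensity per well or per cell, with amiodarone and DMSO controls.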

[17] = A CellTox Green Cytotoxicity Assay to monitor cytotoxicity in HEK293 cells - 16 hour (AID 1224888); further: nearly all actives have a fitted effect of over 35% in size
Method in brief: as §4

[18] = qHTS assay to identify small molecule antagonists of the estrogen receptor alpha (ER-alpha) signaling pathway using the BG1 cell line in the presence of 0.1 nM 17-beta-estradiol - cell viability counter screen (AID 1259241); further: nearly all actives have a fitted effect of over 40% in size
Method in brief: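 Cells were plated and left 24 hr, compounds in DMSO were pinned in, 17beta-estradiol was added to 0.1 nM final, and after 22 hr CellTiter-Fluor reagent was added for 30 min before fluorescence was read.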

[19] = molecular target: Androgen receptor (Homo sapiens) (UniProt P10275); assay: qHTS assay to identify small molecule antagonists of the androgen receptor (AR) signaling pathway using the MDA cell line in the presence of 0.5 nM R1881 (AID 1259243); further: nearly all actives have a fitted effect of over 50% in size
Method in brief: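 With R1881 held at 0.5 nM (final), compound effects on MMTV-luciferase expression in MDA-kb2 cells were scored by luminescence after a 16 hr, 37C incubation.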

[20] = qHTS RealTime-Glo MT Cell Viability Assay in HEK293 cells - 24 hour (AID 1224886)
Method in brief: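 Nonlytic real-time viability readout: viable cells convert prosubstrate to NanoLuc substrate, giving luminescence proportional to live cell number. HEK293, 600 cells/well, compound added after 5 h, continuous culture at 37 C.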

Measured: Potency

Chain of Estrogen receptor (Homo sapiens) (P03372 whole entry, looked up): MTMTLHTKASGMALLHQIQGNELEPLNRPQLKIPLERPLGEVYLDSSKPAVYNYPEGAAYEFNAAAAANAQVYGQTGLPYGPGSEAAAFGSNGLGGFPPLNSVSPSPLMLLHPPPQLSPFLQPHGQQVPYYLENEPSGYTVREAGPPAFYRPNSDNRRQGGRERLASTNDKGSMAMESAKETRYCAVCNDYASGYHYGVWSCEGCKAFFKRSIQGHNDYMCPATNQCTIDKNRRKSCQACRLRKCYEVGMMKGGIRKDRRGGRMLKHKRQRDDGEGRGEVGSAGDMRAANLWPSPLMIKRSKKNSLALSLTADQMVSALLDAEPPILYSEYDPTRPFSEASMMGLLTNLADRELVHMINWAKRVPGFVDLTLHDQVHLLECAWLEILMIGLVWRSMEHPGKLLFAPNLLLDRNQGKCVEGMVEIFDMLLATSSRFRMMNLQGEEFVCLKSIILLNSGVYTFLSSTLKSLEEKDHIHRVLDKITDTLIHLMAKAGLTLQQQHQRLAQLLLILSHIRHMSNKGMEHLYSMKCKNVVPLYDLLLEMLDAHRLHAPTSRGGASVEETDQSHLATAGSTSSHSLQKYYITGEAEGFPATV
Chain of Androgen receptor (Homo sapiens) (P10275 whole entry, looked up): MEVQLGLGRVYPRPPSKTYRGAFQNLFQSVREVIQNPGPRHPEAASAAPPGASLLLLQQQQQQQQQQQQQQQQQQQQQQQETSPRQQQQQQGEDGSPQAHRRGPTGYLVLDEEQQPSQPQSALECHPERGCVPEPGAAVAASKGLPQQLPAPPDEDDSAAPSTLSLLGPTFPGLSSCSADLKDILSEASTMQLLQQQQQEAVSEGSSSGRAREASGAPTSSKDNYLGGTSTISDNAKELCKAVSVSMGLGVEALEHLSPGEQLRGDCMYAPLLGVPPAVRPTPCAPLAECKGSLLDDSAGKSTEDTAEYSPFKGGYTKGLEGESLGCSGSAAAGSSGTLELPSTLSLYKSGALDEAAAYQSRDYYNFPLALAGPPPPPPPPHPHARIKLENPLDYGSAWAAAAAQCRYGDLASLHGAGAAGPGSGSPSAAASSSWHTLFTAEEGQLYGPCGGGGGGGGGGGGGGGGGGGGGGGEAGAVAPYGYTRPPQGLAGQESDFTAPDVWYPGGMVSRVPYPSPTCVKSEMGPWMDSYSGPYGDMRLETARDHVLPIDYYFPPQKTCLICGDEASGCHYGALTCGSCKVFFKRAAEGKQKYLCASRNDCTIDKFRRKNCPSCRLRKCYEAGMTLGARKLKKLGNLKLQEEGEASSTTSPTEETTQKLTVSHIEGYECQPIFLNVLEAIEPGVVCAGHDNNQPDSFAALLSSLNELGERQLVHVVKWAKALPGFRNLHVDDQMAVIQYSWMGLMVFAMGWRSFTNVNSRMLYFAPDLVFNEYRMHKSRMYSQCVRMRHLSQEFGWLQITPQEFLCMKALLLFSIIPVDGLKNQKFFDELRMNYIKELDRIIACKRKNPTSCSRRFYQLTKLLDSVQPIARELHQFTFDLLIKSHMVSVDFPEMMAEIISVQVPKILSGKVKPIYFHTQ

O=C(O)CCNC(=O)c1ccccc1
not listed: [17] | [18] | [19] | [20]
inactive: all other assays above

CCC(=O)c1ccc(O)cc1
not listed: [18] | [19] | [20]
inactive: all other assays above

CCCOCCOCCOCCO
not listed: [16] | [20]
inactive: all other assays above

NS(=O)(=O)c1cc2c(cc1Cl)NC(C(Cl)Cl)NS2(=O)=O (stereo not drawn)
not listed: [15] | [19] | [20]
inactive: all other assays above

C[Si]1(C)N[Si](C)(C)N[Si](C)(C)N1
not listed: [13] | [14] | [16] | [19] | [20]
inactive: all other assays above

O=[Si]=O
not listed: [16] | [19] | [20]
inactive: all other assays above

Cc1cccc(NC(=S)N(C)C)c1
not listed: [13] | [14] | [15] | [16] | [18] | [19] | [20]
inactive: all other assays above

CCC(C)N (stereo not drawn)
not listed: [16] | [18] | [19] | [20]
inactive: all other assays above

c1ccccc1
not listed: [14] | [15] | [16] | [18] | [19] | [20]
inactive: all other assays above

CCCCC[Si](OCC)(OCC)OCC
not listed: [13] | [15] | [16] | [20]
inactive: all other assays above

CC(C)(CO)[C@@H](O)C(=O)NCCCO
not listed: [19] | [20]
inactive: all other assays above

Cc1c(C(C)C)c(=O)n(-c2ccccc2)n1C
not listed: [13] | [18] | [19] | [20]
inactive: all other assays above

CCOC(=O)CC#N
not listed: [14] | [15] | [16] | [19] | [20]
inactive: all other assays above

Nc1cc(Cl)cc(S(=O)(=O)O)c1O
not listed: [9] | [15] | [16] | [17] | [18] | [19]
inactive: all other assays above

CCOc1ccc(NC(=O)OC(C)C)cc1OCC
not listed: [9] | [15] | [16] | [19]
inactive: all other assays above

CCCCCCCCCCCCCC(=O)OC
not listed: [5] | [16]
inactive: all other assays above

CC(=O)OC[C@H]1O[C@@H](OC(C)=O)[C@H](OC(C)=O)[C@@H]1OC(C)=O
not listed: [5] | [15] | [16]
inactive: all other assays above
